# Source: PubChem BioAssay
# The list is not random: actives were taken first. Their share in the collection is about 7.9%.
# FMDV antiviral – foot and mouth disease virus antiviral activity. FMDV antiviral cell-based qHTS. Potency, µM (doses to about 57.9 µM), for the others: at the highest dose activity change, negative = inhibition, most hits filed as inhibitors. 410,000 tested, 1.2% active. AID 1159524; calls by dose curve; tested in HEK293T cells; note: read-out not given here; potency is the fitted concentration of half-maximal effect; nearly all actives have a fitted effect of over 45% in size
# HCMV antiviral – human cytomegalovirus inhibition; HFF cells, HCMV-luciferase reporter, 72 h; hits give low values; 410,000 tested, 4.5% active; AID 1259415; activity change, negative = inhibition, % at 57.5 µM; in the data active = activity change below about -60%; inconclusive = no clear call, values can overlap the other calls; inactive = above about -39%
#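 Screen run at 2 compound doses on HFFs infected with reporter HCMV, MOI 1 PFU/cell. Luciferase activity from cell lysates at 72 h post infection gave inhibition relative to buffer-only and Salinomycin wells.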
# MARV entry inh – blocks Marburg virus binding to or entry into cells | Marburg virus pseudotyped entry inhibition, cell reporter | Potency, µM (doses to about 37.8 µM), for inactives: top-dose activity change, negative = inhibition, usual class: inhibitors | 300,000 tested, 1.8% active | AID 540276; calls by dose curve; tested in HEK293 cells; note: potency is the fitted concentration of half-maximal effect
# HCV inh – HCV inhibition; Huh7.5.1 HCVcc-Cre infection, luciferase reporter, 44 h; Potency, µM (highest dose often 41.8 µM), without a hit: at the highest dose activity change, negative = inhibition, most hits filed as inhibitors; 340,000 tested, 3.4% active; active = well fitted inhibition curve with a large enough effect; inconclusive = small, poorly fitted or top-dose-only effect, or another doubt; inactive = no such curve, though single readings can be large or run the other way; note: potency is the fitted concentration of half-maximal effect
#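 Antiviral activity was scored by luciferase reporter output from cells infected with HCVcc-Cre (~0.5 moi) in presence of compound, 44 h infection period, cells seeded 1,000/well 4 h prior.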
# LASV entry inh – Lassa virus entry inhibition; Potency, µM (top dose mostly 37.9 µM), for the others: at the top dose activity change, negative = inhibition, hits mostly inhibitors; 300,000 tested, 1.2% active; Lassa virus pseudotype entry inhibition, cell reporter; calls by dose curve; tested in HEK293 cells; note: potency is the fitted concentration of half-maximal effect; nearly all actives have a fitted effect of over 50% in size
# An asterisk follows results filed as active; ? = inconclusive; . = no result given; ! = not confirmed by another sample; [ ] = dose if it differs, or a comment. % is set by controls: 0 for no effect and ±100 for the full control effect.
SMILES,FMDV antiviral,HCMV antiviral,MARV entry inh,HCV inh,LASV entry inh
CC(C)Sc1ncc(Cl)c(C(=O)Nc2nnc(C(C)C)s2)n1,-24.5%,-3.1,-3.0%[46.1 µM],.,11.6%[46.1 µM]
Cc1nn(CC(=O)NC2CCS(=O)(=O)C2)c(C)c1[N+](=O)[O-] (stereo not given),-1.4%,-0.6,?,3.3%,21.1%
COc1cccc(/C=N/Nc2cc(Cl)nc(C)n2)c1O,24.1%,54.0,25.9%,0.1%,1.5%
O=C(COc1ccccc1Cl)N(Cc1cccc(F)c1)C1CCS(=O)(=O)C1 (stereo not given),4.1%,7.5,-8.6%[46.1 µM],.,0.9%[46.1 µM]
Cc1ccsc1CN(C(=O)c1ccc(OCC(C)C)cc1)C1CCS(=O)(=O)C1 (stereo not given),-11.5%,55.9,2.9%[46.1 µM],.,8.91µM*
NC(=O)N1CCC2=C1CCCC2,.,.,5.4%[46.1 µM],.,.
CN(C)CCCN1c2ccccc2CCc2ccc(Cl)cc21,0.0%,-67.2*,11.2µM*,?,?
CN(c1ccc(C(=O)N2CCN(Cc3ccccc3)CC2)cc1)S(=O)(=O)c1ccccc1,-11.2%,?,-25.5%[46.1 µM],?,?
O=C(C1=C[C@H](c2ccc(C(F)(F)F)cc2)C[C@H](OCc2ccc(CO)cc2)O1)N1CCN(Cc2ccc3c(c2)OCO3)CC1,?,-17.7,.,10µM*,.
Cc1ccc(C(=O)NCCc2nnc3n2CCN(Cc2ccnc4ccccc24)CC3)c(C)c1,-7.3%,.,.,.,.
COc1ccccc1CNC(=O)C(=O)NCCC1CCCCN1S(=O)(=O)c1cccs1 (stereo not given),?,-11.5,?,11.2µM*,?
COc1ccc(-c2nc3sc(CCNC(=O)C(=O)Nc4ccc(C)c(C)c4)c(C)n3n2)cc1,18.3%,-5.2,.,.,-4.7%[46.1 µM]
CCc1cccc2c(C(=O)C(NCCCOC)c3ccccc3)c[nH]c12 (stereo not given),-9.3%,7.6,12.6µM*,11.2µM*,?
COc1cc(C(=O)N/N=C(\c2ccccc2)c2ccccn2)cc(OC)c1OC,39.8µM*,-102.2*,.,?,.
CC(OC(=O)c1cc2sccc2n1C)C(=O)NCc1cccs1 (stereo not given),.,?,?,?,-1.0%
Cc1onc(C(=O)NC2CCCCC2)c1[N+](=O)[O-],6.9%,.,.,16.7%,.
CCOC(=O)c1sc(NC(=O)c2cc(-c3ccccc3C)nc3ccccc23)c(C#N)c1C,?,-104.6*,?,7.08µM*,11.2µM*
CC(C)(C)C(=O)NCCc1csc2nc(-c3ccc(F)cc3)nn12,?,-12.2,.,.,-10.2%[46.1 µM]
CCN(CC)S(=O)(=O)c1cccc(-c2nnc(SCc3nc4ccccc4s3)o2)c1,0.0%,-7.0,?,7.08µM*,?
CCOC(=O)C1=C(C)NC(=O)NC1c1ccc(-c2ccc(Cl)cc2)o1 (stereo not given),?,8.6,?,?,-3.4%
CCCNC(=O)c1ccc(-n2c(-c3ccccc3)cc3c2CCCCC3)cc1,-4.4%,-87.1*,.,.,-22.8%[46.1 µM]
Cc1cccc(OCC(=O)NCC(=O)N/N=C/c2cc(Br)cc(Br)c2O)c1,-2.3%,-82.8*,?,?,-12.5%
Cc1cc2c(cc1S(=O)(=O)NC1CCCCC1C)OCC(=O)N2 (stereo not given),22.2%,7.9,.,11.5%,.
Cc1ccc(C(=O)COC(=O)COc2ccccc2[N+](=O)[O-])s1,-0.7%,-100.6*,?,30.0%,14.1%
CCc1noc(C)c1C(=O)OCC(=O)Nc1nc(-c2ccc(F)c(F)c2)cs1,14.1µM*,14.2,?,?,?
SMILES,FMDV antiviral,HCMV antiviral,MARV entry inh,HCV inh,LASV entry inh
COc1cccc(N(CC(=O)NC2CCCCC2)C(=O)CCCC(=O)Nc2ccccn2)c1,10.7%,-7.6,?,-1.8%,0.9%[46.1 µM]
CCOc1ccc(S(=O)(=O)Nc2cc(S(=O)(=O)N3CCOCC3)ccc2OC)cc1,7.0%,-22.9,.,12.7%,.
COc1cc(C(O)c2nc(-c3cccc(NC(C)=O)c3)cs2)ccc1F (stereo not given),0.0%,-37.2,.,.,.
CCOC(=O)Cn1c(CN(C)Cc2ccccc2)nc2c1c(=O)n(C)c(=O)n2C,14.1µM*,-8.2,-11.2%,?,0.9%
OC(CC#CCN1CCCCCC1)(c1ccccc1)C1CCCC1 (stereo not given),-21.8%,-34.0,.,-16.8%,.
COc1ccccc1-c1ccc(OCCCN2CCC(C(O)(c3ccccc3)c3ccccc3)CC2)cc1,.,-98.8*,.,.,.
CCN(C(=O)c1cc(S(=O)(=O)N2CCCCC2)c[nH]1)c1ccc(OC)cc1,-20.3%,-66.7*,.,-18.8%,7.5%[46.1 µM]
COc1ccccc1N1CCN(C(=O)c2ccccc2SCC(=O)NCc2ccco2)CC1,3.7%,-20.7,?,0.6%,18.4%
C[C@]1(C(=O)O)[C@@H]2CC[C@@H](O2)[C@@]1(C)C(=O)O,.,.,4.11µM*,.,.
COc1cc(NC(=O)c2cc(S(=O)(=O)N3CCC(C)CC3)cn2C)cc(OC)c1OC,29.3%,-102.3*,.,.,1.3%[46.1 µM]
CC(C)(C)N1C(=O)[C@H]2[C@H]3[C@H](O)[C@H](O)C/C(=N\OCc4ccccc4)[C@H]3CC[C@H]2C1=O,.,.,-9.5%[14.2 µM],.,.
Nc1ccc(Oc2ccc(Br)cc2)cc1,2.0%,-6.1,18.1%,?,-3.4%
COc1ccc(NC(=O)COc2cccc3c2CCN(Cc2cccnc2)C3=O)c(OC)c1,?,?,.,-21.8%,.
O=C(NCCCO)c1cc2c([nH]c3ccccc32)c(-c2ccccc2)n1,-28.8%,-27.8,?,10µM*,-0.3%[46.1 µM]
Oc1ccc(C[C@@H]2CNCCN2CCc2cccc(F)c2)cc1,-18.6%,2.8,.,22.6%,.
CC(C)c1ccc(NC(=O)C2CCCN(S(=O)(=O)c3ccc4[nH]c(=O)ccc4c3)C2)cc1 (stereo not given),?,-91.8*,.,.,?
CN1C(=O)C(=Cc2cccnc2)C(=O)N(C)C1=O,0.0%,34.9,15.2%,19.8%,23.0%
C#CCN1C(=O)[C@]2(O[C@H](C)CC3=CCCC32)c2c(Br)cccc21 (stereo not given in full),.,.,-15.3%[14.2 µM],.,?
O=C(NC1CC1)C1CCN(C2CCN(C(=O)c3c(F)cccc3Cl)CC2)CC1,-3.8%,42.4,4.3%[46.1 µM],10.7%,18.4%[46.1 µM]
COc1ccc(N(C)C(=O)c2cc3c(s2)-c2ccc(Cl)cc2S(=O)(=O)C3)c(OC)c1,28.2µM*,?,.,?,.
Cc1cc(C)n([C@@H]2CCCC[C@H]2OC(=O)c2ccccc2)n1,.,.,-7.0%[46.1 µM],.,.
CCOc1ccc(CCNC(=O)CN2CCN(Cc3ccccc3F)C2=O)cc1OCC,5.5%,-2.6,?,11.2µM*,?
COc1ccc(-n2c(CNC(=O)c3cccc4ccccc34)nnc2SC)cc1,5.1%,.,.,.,.
CC(C)[C@H]1C(C#N)=C(N)Oc2n[nH]c(C(C)(C)C)c21,.,.,-9.5%,.,.
Cc1cc(C)cc(NC(=O)CCN2C(=O)c3ccccc3Sc3ncccc32)c1,-5.0%,-60.5*,.,.,-1.8%[46.1 µM]
O=C(Nc1ccc2oc(-c3ccccc3)nc2c1)c1ccccc1F,40.0%,-89.3*,1.2%,?,?
Cc1ccccc1C(=O)N(Cc1cccs1)C1CCS(=O)(=O)C1 (stereo not given),-12.4%,-84.1*,-1.8%[46.1 µM],-0.6%,?
CCC(=O)c1ccc2c(c1)N(CCCN(C)C)c1ccccc1S2,-15.7%,18.1,20.6µM*,?,?
